From PubChem BioAssay AID1159580 (chemical genetic matrix, 2015)
Values joined by “and” are separate entries in the source; they are usually repeats but may differ in a detail not shown here. Equal values may be shown once. The whole screen tested about 5,500 compounds, of which about 2,000 (36%) were called active. Inconclusive results (about 18%) are left out. Cut-off read from the data, not from the text of the source: active = normalized growth mostly below about 0.91 (no sharp cut-off); inconclusive = no clear call, values can overlap the other calls; inactive = mostly above about 0.92. This is one part of the list.

Assay: chemical genetic growth profiling, strain panel (AID 1159580);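 note: tested at 20 µM; growth read once vehicle control cultures reached saturation at 30 °C; 1 = growth at the plate median or of vehicle wells; lower values mean less growth of the strain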
Details: S. cerevisiae deletion strains, growth OD

Measured: normalized growth

NS(=O)(=O)c1cc2c(cc1Cl)NC=NS2(=O)=O
inactive: locus YAL013W, strain DEP1, stronger effect = lower value 1 | locus YAL021C, strain ccr4, stronger effect = lower value 0.984 | locus YAL026C, strain drs2, stronger effect = lower value 1.01 | locus YAL030W, strain snc1, stronger effect = lower value 1 | locus YAL040C, strain CLN3, stronger effect = lower value 1 | locus YBL061C, strain skt5, stronger effect = lower value 1 | locus YBR009C, strain hhf1, stronger effect = lower value 0.983 | locus YBR021W, strain FUR4, stronger effect = lower value 1 | locus YBR023C, strain chs3, stronger effect = lower value 1 | locus YBR171W, strain sec66, stronger effect = lower value 1 | locus YBR229C, strain ROT2, stronger effect = lower value 1 | locus YBR231C, strain swc5, stronger effect = lower value 0.973 | locus YBR279W, strain paf1, stronger effect = lower value 0.997 | locus YCL011C, strain gbp2, stronger effect = lower value 1 | locus YCL016C, strain dcc1, stronger effect = lower value 0.999 | locus YCL029C, strain bik1, stronger effect = lower value 0.997 | locus YCL061C, strain MRC1 (second series), stronger effect = lower value 1 | locus YCL061C, strain MRC1, stronger effect = lower value 1.01 | locus YCL069W, strain vba3, stronger effect = lower value 1.01 | locus YCR088W, strain abp1, stronger effect = lower value 0.995 | locus YDL005C, strain med2, stronger effect = lower value 0.997 | locus YDL035C, strain GPR1, stronger effect = lower value 1.02 | locus YDL040C, strain nat1, stronger effect = lower value 1 | locus YDL074C, strain BRE1, stronger effect = lower value 1.01 | locus YDL101C, strain DUN1, stronger effect = lower value 1.01 | locus YDL134C, strain PPH21, stronger effect = lower value 1 | locus YDL185W, strain tfp1, stronger effect = lower value 0.974 | locus YDL192W, strain arf1, stronger effect = lower value 1 | locus YDR001C, strain nth1, stronger effect = lower value 1.03 | locus YDR069C, strain doa4, stronger effect = lower value 1 | locus YDR101C, strain arx1, stronger effect = lower value 0.996 | locus YDR137W, strain rgp1, stronger effect = lower value 0.999 | locus YDR150W, strain NUM1, stronger effect = lower value 1.01 | locus YDR159W, strain sac3, stronger effect = lower value 1 | locus YDR162C, strain NBP2, stronger effect = lower value 1.02 | locus YDR195W, strain ref2 0.93 | locus YDR297W, strain sur2, stronger effect = lower value 1 | locus YDR318W, strain mcm21, stronger effect = lower value 1 | locus YDR334W, strain swr1, stronger effect = lower value 1 | locus YDR335W, strain msn5, stronger effect = lower value 1.02 | locus YDR388W, stronger effect = lower value 0.997 | locus YDR392W, strain spt3, stronger effect = lower value 1 | locus YDR502C, strain sam2, stronger effect = lower value 1.01 | locus YEL003W, strain gim4, stronger effect = lower value 0.99 | locus YEL037C, strain rad23, stronger effect = lower value 0.999 | locus YEL061C, strain CIN8 (second series), stronger effect = lower value 1.02 | locus YEL061C, strain CIN8, stronger effect = lower value 1 | locus YER002W, strain NOP16, stronger effect = lower value 0.975 | locus YER015W, strain faa2, stronger effect = lower value 1.01 | locus YER016W, strain bim1, stronger effect = lower value 1.01 | locus YER110C, stronger effect = lower value 0.986 | locus YER111C, strain swi4, stronger effect = lower value 0.99 | locus YER155C, strain BEM2 (second series), stronger effect = lower value 0.963 | locus YER155C, strain BEM2, stronger effect = lower value 1 | locus YER167W, strain BCK2, stronger effect = lower value 1.03 | locus YFR010W, strain ubp6, stronger effect = lower value 1.02 | locus YGL078C, strain dbp3, stronger effect = lower value 1 | locus YGL086W, strain mad1, stronger effect = lower value 1 | locus YGL167C, strain pmr1, stronger effect = lower value 0.993 | locus YGL173C, strain kem1, stronger effect = lower value 0.989 | locus YGL227W, strain vid30, stronger effect = lower value 0.988 | locus YGL240W, strain doc1, stronger effect = lower value 0.988 | locus YGL248W, strain PDE1, stronger effect = lower value 1.01 | locus YGL253W, strain hxk2, stronger effect = lower value 1.03 | locus YGR078C, strain PAC10, stronger effect = lower value 1.01 | locus YGR135W, strain pre9, stronger effect = lower value 0.998 | locus YGR229C, strain SMI1, stronger effect = lower value 1.02 | locus YGR252W, strain gcn5, stronger effect = lower value 1.02 | locus YHR013C, strain ard1, stronger effect = lower value 0.966 | locus YHR027C, strain rpn1, stronger effect = lower value 1 | locus YHR030C, strain SLT2, stronger effect = lower value 1.01 and 0.954 | locus YHR079C, strain IRE1 (second series), stronger effect = lower value 1 | locus YHR079C, strain IRE1, stronger effect = lower value 0.965 | locus YHR094C, strain hxt1, stronger effect = lower value 0.995 | locus YHR129C, strain ARP1, stronger effect = lower value 1 | locus YHR142W, strain chs7, stronger effect = lower value 1.02 | locus YHR200W, strain rpn10, stronger effect = lower value 0.993 | locus YIL066C, strain RNR3, stronger effect = lower value 1.02 | locus YIL073C, strain SPO22, stronger effect = lower value 1.03 | locus YIL125W, strain kgd1, stronger effect = lower value 1 | locus YIR030C, strain dcg1, stronger effect = lower value 0.99 | locus YJL092W, strain hpr5, stronger effect = lower value 1.01 | locus YJL095W, strain BCK1 (second series), stronger effect = lower value 1 | locus YJL095W, strain BCK1, stronger effect = lower value 1.02 and 0.975 | locus YJL115W, strain asf1, stronger effect = lower value 1.01 | locus YJL129C, strain trk1, stronger effect = lower value 1.02 | locus YJL134W, strain LCB3, stronger effect = lower value 1 | locus YJL154C, strain vps35, stronger effect = lower value 0.989 | locus YJL164C, strain tpk1, stronger effect = lower value 1 | locus YJL166W, strain qcr8, stronger effect = lower value 0.985 | locus YJL168C, strain set2, stronger effect = lower value 0.995 | locus YJL187C, strain SWE1 (second series), stronger effect = lower value 1.03 | locus YJL187C, strain SWE1, stronger effect = lower value 1.01 | locus YJR043C, strain POL32, stronger effect = lower value 0.996 | locus YJR066W, strain TOR1, stronger effect = lower value 0.973
